Screening results as filed in PubChem BioAssay.
TMEM16A inh = mouse TMEM16A channel inhibition, primary screen | Q8BHY3 | HEK293 TMEM16A/YFP iodide influx fluorescence, ionomycin | normalized B-score (activity score, 25-100; higher = stronger inhibition) at 10 µM | 310,000 compounds, 1.2% hits | AID 588511;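 active = ratio plate-corrected score three or more library SD toward inhibition, starting fluorescence score within five deviations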;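 also: score derived from kinetic fluorescence span divided by baseline fluorescence per well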
Target sequence (Q8BHY3 whole entry, looked up): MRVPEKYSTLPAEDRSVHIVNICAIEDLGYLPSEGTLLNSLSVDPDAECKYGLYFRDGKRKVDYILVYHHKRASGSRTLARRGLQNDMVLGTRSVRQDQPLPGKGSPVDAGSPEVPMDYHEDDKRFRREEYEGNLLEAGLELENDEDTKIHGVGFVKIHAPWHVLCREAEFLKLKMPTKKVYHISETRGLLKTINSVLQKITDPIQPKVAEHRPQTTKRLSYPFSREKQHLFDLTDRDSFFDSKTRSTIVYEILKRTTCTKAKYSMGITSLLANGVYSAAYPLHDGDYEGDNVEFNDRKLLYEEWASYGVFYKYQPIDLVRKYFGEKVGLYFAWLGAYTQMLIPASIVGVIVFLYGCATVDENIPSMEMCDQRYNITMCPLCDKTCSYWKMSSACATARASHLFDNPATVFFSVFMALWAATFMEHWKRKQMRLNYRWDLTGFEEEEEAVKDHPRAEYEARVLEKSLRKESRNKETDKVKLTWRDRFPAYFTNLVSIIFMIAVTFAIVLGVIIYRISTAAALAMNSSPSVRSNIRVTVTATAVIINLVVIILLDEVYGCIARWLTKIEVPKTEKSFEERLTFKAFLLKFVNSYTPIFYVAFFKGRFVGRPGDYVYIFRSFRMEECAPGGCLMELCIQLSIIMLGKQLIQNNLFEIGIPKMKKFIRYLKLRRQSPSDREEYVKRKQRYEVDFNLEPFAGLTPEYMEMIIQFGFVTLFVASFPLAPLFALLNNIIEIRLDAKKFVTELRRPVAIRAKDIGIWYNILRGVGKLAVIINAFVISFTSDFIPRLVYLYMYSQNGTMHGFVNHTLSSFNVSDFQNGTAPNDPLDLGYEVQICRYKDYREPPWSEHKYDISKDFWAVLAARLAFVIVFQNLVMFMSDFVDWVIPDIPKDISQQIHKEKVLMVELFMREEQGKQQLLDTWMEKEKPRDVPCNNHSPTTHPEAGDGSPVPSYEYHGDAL
CHT PAM = allosteric activators of human choline transporter CHT; 310,000 compounds, 0.49% hits; Q9GZV3; CHT-expressing cells, membrane potential dye, choline EC20; active compounds read high; LV-AA mutant CHT in HEK293 cells; B-score at 10 µM;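 active = initial fluorescence not abnormally high and integrated response B-score, plate-corrected, over 3 SD above library mean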
ANO1 activ = activates or potentiates the mouse TMEM16A chloride channel. Q8BHY3. HEK293 TMEM16A/YFP-H148Q/I152L, iodide quench fluorescence; active compounds read low. B-score at 10 µM. 340,000 compounds, 0.3% hits;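 active = fluorescence-ratio B-score plate-corrected deviation score at least 3 library SD below zero, with starting fluorescence score within 5 deviations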;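 also: channel opened by trigger with iodide after compound preincubation; score built on the fluorescence ratio of max minus min over baseline; more negative score means more quench and so TMEM16A activation or potentiation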
CHT inh = inhibitors of human choline transporter CHT; Q9GZV3; B-score at 10 µM; CHT-expressing cells, membrane potential dye, choline response; active compounds read low; 310,000 compounds, 0.86% hits;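 active = B-score over 3 SD under the library average, and starting fluorescence ratio not unusually high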;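 also: choline stimulus applied at its EC90 after an EC20 pre-addition; B-score computed on integrated fluorescence ratio after choline addition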
Hits are given with their value; 0 = inactive; - = not tested or not shown. Only some compounds are listed: those with a hit (about 2.3% of all), similar ones and a draw of the others.

SMILES | TMEM16A inh | CHT PAM | ANO1 activ | CHT inh
COc1ccc(NC(=O)CC(C)c2ccccc2)cc1S(=O)(=O)N1CCOCC1 (centres undefined) | - | - | 0 | -
CCC1CCc2sc(C(=O)NCC(c3ccccc3OC)N3CCCC3)cc2C1 (centres undefined) | - | - | 0 | -
CCCc1cc(C(=O)Nc2ccccc2SC)no1 | 0 | 0 | 0 | 0
Cc1nn(C)c(C(=O)NC(=S)Nc2ccccc2Br)c1Cl | 0 | 0 | -6.7 | 0
CC1C(=O)N(Cc2cccc(F)c2)c2ccccc2N1C(=O)c1ccccc1 (centres undefined) | 0 | 0 | 0 | 0
O=C(O)C1=CC[C@@H](c2ccc(Cl)cc2)N(S(=O)(=O)c2ccc(Cl)cc2)[C@H]1c1cccc(Cl)c1 | 100 | 0 | 0 | 0
CC1CCCC(C)N1C(=O)COC(=O)c1n[nH]c(=O)c2ccccc12 (centres undefined) | - | - | 0 | -
O=C(NCc1ccco1)C1CCN(C(=O)c2cc3sccc3n2Cc2ccc(Cl)cc2)CC1 | 100 | 0 | 0 | 0
C=C(C)COc1ccc(-c2[nH]ncc2-c2ccccc2OC)c(O)c1 | 0 | 0 | 0 | 0
COc1ccc(S(=O)(=O)Nc2ccccc2-c2nnn(CC(=O)Nc3ccccc3OC)n2)cc1 | 0 | 0 | 0 | 0
C=C(C)C(=O)OCC(O)COc1ccc(C(C)(C)c2ccc(OCC(O)COC(=O)C(=C)C)cc2)cc1 (centres undefined) | 100 | 0 | 0 | 0
O=C(Nc1ccc2c(c1)OCO2)O[C@@H]1C[C@H]2CCC(=O)N3CC[C@@H](C1)[C@@H]23 | 0 | 0 | 0 | 0
CC1=C/C(=N\OS(=O)(=O)c2ccccc2)C(C(C)C)=CC1=O | 0 | 0 | -5 | 0
COc1ccccc1N1CCN(C(=O)COc2ccc(Cl)cc2Br)CC1 | 0 | 0 | 0 | 0
CCCc1c(-c2ccc(O)cc2)nn(-c2ccc(O)cc2)c1-c1ccc(O)cc1 | 100 | 0 | 0 | 0
COc1cc(/C=C2\C(=N)N3N=C(N4CCOCC4)SC3=NC2=O)ccc1OC(=O)c1ccccc1 | 100 | 0 | 0 | 0
COc1ccc(/C=N/Nc2nnc(Cc3ccc(OC)c(OC)c3)c(=O)[nH]2)cc1 | 0 | 0 | 0 | 0
COc1ccc2nc3cc(Cl)ccc3c(C#N)c2c1 | 0 | 0 | -7.2 | 0
O=C(NCc1cccnc1)c1ccc(NS(=O)(=O)c2cccc([N+](=O)[O-])c2)cc1 | - | - | 0 | -
c1ccc(-c2oc3ncnc(NCCCn4ccnc4)c3c2-c2ccccc2)cc1 | 100 | 0 | 0 | 0
Nc1nc(Sc2ccc([N+](=O)[O-])c3nonc23)c2[nH]cnc2n1 | - | - | -6 | -
CN(c1ccc(F)cc1)S(=O)(=O)c1ccc(Cl)c(C(=O)NCc2ccco2)c1 | - | - | 0 | -
O=C(COC(=O)c1cc(S(=O)(=O)Nc2ccccc2Cl)ccc1O)Nc1nc2ccccc2s1 | - | - | -41.5 | -
O=C(Nc1ccc2c(c1)OCO2)NC1(C(F)(F)F)Oc2ccccc2O1 | 0 | 0 | 0 | 0
CCC(=O)Nc1sc(Cc2ccc3c(c2)OCO3)c(C)c1C(N)=O | 0 | 0 | 0 | 0
SMILES | TMEM16A inh | CHT PAM | ANO1 activ | CHT inh
COc1ccc2nc(C(F)(F)Cl)c(C#N)c(N)c2c1 | 0 | 0 | 0 | 0
Cc1ccc(S(=O)(=O)N2[C@@H](c3ccccc3)C(C(=O)O)=CC[C@H]2c2cccc(Cl)c2)cc1 | 0 | 0 | 0 | 0
CCOc1ccc(-n2cc(C(=O)c3cc(Cl)ccc3O)cc(C#N)c2=O)cc1 | 25 | 0 | 0 | 0
COc1ccc(/C=C\c2cc(OC)c(OC)cc2CC[N+](C)(C)C)cc1OC | 0 | 10 | 0 | 0
Cc1noc(C)c1COc1ccc(C(=O)OCc2nnc(-c3ccc(Cl)cc3)o2)cc1 | 0 | 0 | -5 | 0
CCOC(=O)c1c(CC(C)C)csc1NC(=O)CCl | 0 | 0 | 0 | 0
CCC(Sc1nc2cc(OC)c(OC)cc2c(=O)n1Cc1ccco1)C(=O)NCCOC (centres undefined) | 0 | 0 | 0 | 0
O=c1oc2ccccc2c(Nc2cc3ccccc3cc2O)c1[N+](=O)[O-] | 100 | 0 | 0 | 0
CCC1(C)Cc2c(C#N)c(N)sc(=S)c2CO1 (centres undefined) | 0 | 0 | -25 | 0
CC(=O)c1ccc(S(=O)(=O)N2CCC(NC(=O)Nc3cccc(F)c3)CC2)cc1 | 0 | 0 | -7.9 | 0
Cc1cc(=O)oc(C)c1C(=O)n1nc(C)c2c1C[C@@H]1[C@H]2C1(C)C | 0 | 0 | 0 | 0
O=C(COC(=O)CNS(=O)(=O)c1ccc(Cl)cc1)NC1CCCCC1 | - | - | 0 | -
COC(=O)C1=C(N)c2ccccc2C1(C#N)c1ccccc1 (centres undefined) | 0 | 0 | -10 | 0
CCc1ccccc1N(C)S(=O)(=O)c1ccc(-c2cc(C)no2)s1 | 0 | 0 | -28 | 0
